# The other results are listed elsewhere or left out. The hit rate among all sequences tested is not known here.
# Biological target: furin, P09958
# Assay: furin cleavage Z-score vs untreated control; higher = more cleavage, active = 3.5 or more, inactive = 1 or less, 8 variable residues between constant flanks
# Method in brief: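 Cleavage by purified furin was measured on 8-mer peptides fused to a cDNA oligonucleotide and held on magnetic beads by their N-terminus. Reactions (0.01 ml, 1:10 enzyme:substrate) ran 7.5, 15 or 30 min in 50 mM HEPES pH 7.5 with CaCl2 and NaCl. Released DNA was adapter-tagged by PCR and sequenced, with read counts giving abundance. Log counts versus furin-free reactions were lowess-adjusted and scaled by median absolute deviation to give the cleavage Z-score.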
# Sequence of furin, P09958 (P09958 whole entry): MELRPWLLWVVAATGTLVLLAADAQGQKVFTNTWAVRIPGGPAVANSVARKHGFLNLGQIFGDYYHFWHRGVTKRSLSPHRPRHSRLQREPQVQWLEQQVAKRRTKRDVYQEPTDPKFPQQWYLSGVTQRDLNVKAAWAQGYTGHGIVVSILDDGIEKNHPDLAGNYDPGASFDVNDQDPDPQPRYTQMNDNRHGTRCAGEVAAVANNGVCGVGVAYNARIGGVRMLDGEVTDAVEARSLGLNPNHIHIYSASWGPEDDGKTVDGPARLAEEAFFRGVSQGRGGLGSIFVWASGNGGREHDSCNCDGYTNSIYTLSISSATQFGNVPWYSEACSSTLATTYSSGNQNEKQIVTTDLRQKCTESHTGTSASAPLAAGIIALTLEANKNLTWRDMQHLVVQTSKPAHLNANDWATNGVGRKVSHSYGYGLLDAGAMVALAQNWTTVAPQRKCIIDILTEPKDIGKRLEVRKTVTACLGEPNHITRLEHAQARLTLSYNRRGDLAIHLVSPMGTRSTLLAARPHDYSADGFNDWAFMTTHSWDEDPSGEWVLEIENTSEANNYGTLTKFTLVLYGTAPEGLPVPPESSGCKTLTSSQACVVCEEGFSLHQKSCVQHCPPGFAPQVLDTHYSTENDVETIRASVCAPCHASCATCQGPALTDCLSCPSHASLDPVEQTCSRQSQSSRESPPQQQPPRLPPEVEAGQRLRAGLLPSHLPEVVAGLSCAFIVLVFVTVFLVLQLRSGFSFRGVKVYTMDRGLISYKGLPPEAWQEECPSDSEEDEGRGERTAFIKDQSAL
Sequence,furin cleavage Z-score (7.5 min),furin cleavage Z-score (15 min),furin cleavage Z-score (30 min)
CAVTSPLTTSAGNASASA [HC1059],-0.539 (inactive),-0.0107 (inactive),-0.218 (inactive)
CAEVVTSTEVAGNASASA [HC2232],-0.0344 (inactive),0.123 (inactive),-0.271 (inactive)
CALPCSFTTLAGNASASA [HC498],0.311 (inactive),0.0716 (inactive),0.261 (inactive)
CAETTTPCSGAGNASASA [HC1978],0.473 (inactive),0.124 (inactive),-0.446 (inactive)
CAGHRMAWDMAGNASASA [HC318],-0.464 (inactive),-0.574 (inactive),-0.169 (inactive)
CATGLTHIDAAGNASASA [HC942],-0.972 (inactive),-0.954 (inactive),0.105 (inactive)
CAERPCHRPSAGNASASA [HC2333],1.21,-1.94 (inactive),1.34
CAWICEVLSDAGNASASA [HC1152],0.155 (inactive),0.346 (inactive),0.769 (inactive)
CARRHIDLLVAGNASASA [HC290],1.11,0.566 (inactive),1.2
CAEVFTSTWVAGNASASA [HC2187],0.575 (inactive),-0.109 (inactive),-0.829 (inactive)
CADKSRSPRSAGNASASA [FS-409],6.8 (active),6.47 (active),6.46 (active)
CAYIERSPRSAGNASASA [FS-520],1.05,2.95,3.61 (active)
CAGSQLPCEPAGNASASA [HC1239],-0.324 (inactive),-2.36 (inactive),0.573 (inactive)
CANWAVRTKLAGNASASA [HC1634],1.9,0.613 (inactive),-0.705 (inactive)
CAREKKSNSPAGNASASA [FS-2006],-0.648 (inactive),-0.595 (inactive),-1.15 (inactive)
CAREKRAAEQAGNASASA [FS-1850],7.93 (active),9.37 (active),8.96 (active)
CAREKRSISDAGNASASA [FS-1889],9.34 (active),11.3 (active),8.9 (active)
CAREKRAKIKAGNASASA [FS-2207],-1.38 (inactive),0.0659 (inactive),0.59 (inactive)
CAREKRRSADAGNASASA [FS-2915],2.47,1.11,0.11 (inactive)
CARFARMIEQAGNASASA [FS-2257],1.16,3.39,3.53 (active)
CARERRGREQAGNASASA [FS-1697],0.641 (inactive),1.84,1.15
CAREKRSNSQAGNASASA [FS-2008],6.55 (active),8.6 (active),7.52 (active)
CAQHLPYIEQAGNASASA [HC1017],-0.597 (inactive),-0.486 (inactive),-0.755 (inactive)
CAREARVVSDAGNASASA [FS-2908],-1.38 (inactive),-0.98 (inactive),-0.486 (inactive)
CARAPRSSSQAGNASASA [FS-3147],1.17,1.52,0.934 (inactive)
CAREKRGGETAGNASASA [FS-2134],-0.448 (inactive),0.845 (inactive),1.95
CAVPCCSMSYAGNASASA [HC2019],-0.257 (inactive),0.638 (inactive),1.91

# From the supplement of paper PMC3545927
